In the supplement of paper PMC11732987, “Enantioselective OTUD7B fragment discovery through chemoproteomics screening and high-throughput optimisation” (Communications Chemistry, 2025):

Experiments:
Test in all cases: log2 ratio of Biotin-Ahx-Ub-VS probe labelling (fragment/DMSO); higher = less target engagement (more negative = stronger competition), active = hit call of the paper (q ≤ 0.05, log2 ratio ≤ -1)
Conditions in all cases: compound concentration: 200 uM; treatment time: 3 h
USP42 = biological target: T1, USP42 (UniProt Q9H9J4)
T1 sequence (whole entry): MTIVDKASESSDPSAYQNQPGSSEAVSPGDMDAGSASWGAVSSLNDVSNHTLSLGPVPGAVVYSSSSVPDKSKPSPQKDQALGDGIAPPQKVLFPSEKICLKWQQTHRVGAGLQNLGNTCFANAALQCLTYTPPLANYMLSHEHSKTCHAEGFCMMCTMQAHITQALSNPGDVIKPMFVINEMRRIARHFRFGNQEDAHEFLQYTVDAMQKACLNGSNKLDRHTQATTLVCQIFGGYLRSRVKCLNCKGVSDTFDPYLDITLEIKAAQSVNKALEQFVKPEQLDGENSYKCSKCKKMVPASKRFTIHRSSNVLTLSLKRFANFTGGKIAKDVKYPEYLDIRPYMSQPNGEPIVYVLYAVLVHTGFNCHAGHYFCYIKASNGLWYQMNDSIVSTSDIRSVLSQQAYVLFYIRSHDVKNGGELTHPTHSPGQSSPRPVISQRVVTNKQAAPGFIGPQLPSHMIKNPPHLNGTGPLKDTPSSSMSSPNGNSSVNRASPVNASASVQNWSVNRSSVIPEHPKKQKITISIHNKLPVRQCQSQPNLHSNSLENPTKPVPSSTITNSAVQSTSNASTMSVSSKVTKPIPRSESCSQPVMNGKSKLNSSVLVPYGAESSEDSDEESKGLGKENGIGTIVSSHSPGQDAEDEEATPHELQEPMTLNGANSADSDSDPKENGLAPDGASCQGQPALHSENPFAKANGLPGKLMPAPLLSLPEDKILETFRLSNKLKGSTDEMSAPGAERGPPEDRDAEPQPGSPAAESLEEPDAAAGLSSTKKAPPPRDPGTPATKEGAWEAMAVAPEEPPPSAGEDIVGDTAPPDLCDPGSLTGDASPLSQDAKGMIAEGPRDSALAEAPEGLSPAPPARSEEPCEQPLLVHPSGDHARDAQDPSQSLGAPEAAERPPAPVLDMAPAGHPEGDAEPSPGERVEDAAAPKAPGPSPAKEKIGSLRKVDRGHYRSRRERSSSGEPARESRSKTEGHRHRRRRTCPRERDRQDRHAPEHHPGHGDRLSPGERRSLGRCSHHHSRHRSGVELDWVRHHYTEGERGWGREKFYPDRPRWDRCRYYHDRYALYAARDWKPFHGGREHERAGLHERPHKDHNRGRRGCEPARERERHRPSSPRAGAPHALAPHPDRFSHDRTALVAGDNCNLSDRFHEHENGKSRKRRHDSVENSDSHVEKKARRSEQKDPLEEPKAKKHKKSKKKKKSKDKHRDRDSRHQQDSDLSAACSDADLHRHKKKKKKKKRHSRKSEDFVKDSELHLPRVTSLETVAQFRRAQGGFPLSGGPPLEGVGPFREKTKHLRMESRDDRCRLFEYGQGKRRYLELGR
Summary of the method: (§1)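 Each value is an average log2 ratio of fragment to vehicle, tested by unpaired t-test. The underlying Spectronaut label-free quantities were global-median-normalised, and only proteins with ≥2 unique peptides were included. Triplicate HEK293T lysate samples (495 µg) were exposed to fragment at 200 µM or vehicle for 3 h, then to Biotin-Ahx-Ub-VS at 0.5 µM final for 1 h, before NeutrAvidin enrichment of labelled DUBs, LysC and trypsin digestion, and diaPASEF LC-MS/MS.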

USP46 = USP46 (UniProt P62068)
Summary of the method: as §1

USP47 = biological target: T2, USP47 (UniProt Q96K76)
T2 sequence (whole entry): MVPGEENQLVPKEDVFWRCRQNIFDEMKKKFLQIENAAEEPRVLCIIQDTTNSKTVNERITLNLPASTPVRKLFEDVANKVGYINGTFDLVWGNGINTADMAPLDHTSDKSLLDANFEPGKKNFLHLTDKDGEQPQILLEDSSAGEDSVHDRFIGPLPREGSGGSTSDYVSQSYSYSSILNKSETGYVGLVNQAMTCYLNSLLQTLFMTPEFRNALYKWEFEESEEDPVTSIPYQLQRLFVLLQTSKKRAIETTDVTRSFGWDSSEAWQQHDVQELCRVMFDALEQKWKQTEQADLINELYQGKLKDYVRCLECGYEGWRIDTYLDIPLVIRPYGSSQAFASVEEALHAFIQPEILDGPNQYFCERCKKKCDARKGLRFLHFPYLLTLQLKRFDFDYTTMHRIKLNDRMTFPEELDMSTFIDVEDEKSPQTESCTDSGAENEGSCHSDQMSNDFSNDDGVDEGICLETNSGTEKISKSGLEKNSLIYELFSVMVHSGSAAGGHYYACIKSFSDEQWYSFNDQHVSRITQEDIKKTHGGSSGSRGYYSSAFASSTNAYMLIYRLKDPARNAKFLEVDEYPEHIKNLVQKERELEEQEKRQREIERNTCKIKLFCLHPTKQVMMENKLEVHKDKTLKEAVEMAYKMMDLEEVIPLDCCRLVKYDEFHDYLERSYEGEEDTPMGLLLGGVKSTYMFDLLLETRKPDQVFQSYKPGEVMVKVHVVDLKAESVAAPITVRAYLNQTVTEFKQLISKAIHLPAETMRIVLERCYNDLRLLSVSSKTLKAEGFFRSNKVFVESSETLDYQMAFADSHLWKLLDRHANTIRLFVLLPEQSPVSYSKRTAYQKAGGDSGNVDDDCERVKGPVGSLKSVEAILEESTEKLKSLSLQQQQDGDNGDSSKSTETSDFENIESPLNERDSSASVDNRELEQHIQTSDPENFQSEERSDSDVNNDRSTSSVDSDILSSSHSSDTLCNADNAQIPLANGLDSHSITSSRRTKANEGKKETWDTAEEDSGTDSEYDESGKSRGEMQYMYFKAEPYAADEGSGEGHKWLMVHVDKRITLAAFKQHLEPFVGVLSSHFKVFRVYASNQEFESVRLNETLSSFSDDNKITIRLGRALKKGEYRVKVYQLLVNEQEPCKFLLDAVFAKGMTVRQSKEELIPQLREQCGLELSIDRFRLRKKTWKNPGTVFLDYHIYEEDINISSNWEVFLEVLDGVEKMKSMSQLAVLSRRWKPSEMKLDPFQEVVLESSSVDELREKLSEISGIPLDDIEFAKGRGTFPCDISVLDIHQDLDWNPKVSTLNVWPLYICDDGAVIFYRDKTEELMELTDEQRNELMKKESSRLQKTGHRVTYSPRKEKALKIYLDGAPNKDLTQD
Summary of the method: as §1

USP48 = biological target: T3, USP48 (UniProt Q86UV5)
T3 sequence (whole entry): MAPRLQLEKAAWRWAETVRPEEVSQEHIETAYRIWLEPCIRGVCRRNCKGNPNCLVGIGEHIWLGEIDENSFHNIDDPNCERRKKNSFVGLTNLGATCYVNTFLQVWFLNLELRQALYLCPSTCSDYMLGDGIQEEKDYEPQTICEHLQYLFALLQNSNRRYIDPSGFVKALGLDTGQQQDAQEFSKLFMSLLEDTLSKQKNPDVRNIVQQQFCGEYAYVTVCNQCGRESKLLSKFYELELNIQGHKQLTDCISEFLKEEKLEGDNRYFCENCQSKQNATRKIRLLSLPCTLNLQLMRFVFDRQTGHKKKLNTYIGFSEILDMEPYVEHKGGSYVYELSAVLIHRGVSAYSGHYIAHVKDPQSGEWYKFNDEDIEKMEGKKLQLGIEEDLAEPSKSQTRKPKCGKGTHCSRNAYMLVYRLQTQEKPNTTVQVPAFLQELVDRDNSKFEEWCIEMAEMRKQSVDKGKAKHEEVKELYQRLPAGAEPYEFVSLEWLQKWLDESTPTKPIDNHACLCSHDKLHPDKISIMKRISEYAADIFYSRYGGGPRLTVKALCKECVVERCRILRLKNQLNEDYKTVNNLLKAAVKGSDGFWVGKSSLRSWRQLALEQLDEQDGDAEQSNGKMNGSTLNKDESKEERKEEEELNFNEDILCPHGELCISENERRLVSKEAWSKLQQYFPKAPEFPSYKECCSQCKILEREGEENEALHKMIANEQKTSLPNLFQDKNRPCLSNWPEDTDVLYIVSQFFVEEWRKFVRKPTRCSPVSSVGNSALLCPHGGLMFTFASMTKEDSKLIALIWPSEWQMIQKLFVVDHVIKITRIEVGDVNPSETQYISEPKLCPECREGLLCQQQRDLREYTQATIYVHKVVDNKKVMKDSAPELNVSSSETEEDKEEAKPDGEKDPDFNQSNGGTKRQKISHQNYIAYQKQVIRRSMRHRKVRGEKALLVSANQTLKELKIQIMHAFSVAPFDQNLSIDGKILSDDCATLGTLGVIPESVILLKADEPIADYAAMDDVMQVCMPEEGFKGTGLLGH
Summary of the method: as §1

USP5 = biological target: T4, USP5 (UniProt P45974)
T4 sequence (whole entry): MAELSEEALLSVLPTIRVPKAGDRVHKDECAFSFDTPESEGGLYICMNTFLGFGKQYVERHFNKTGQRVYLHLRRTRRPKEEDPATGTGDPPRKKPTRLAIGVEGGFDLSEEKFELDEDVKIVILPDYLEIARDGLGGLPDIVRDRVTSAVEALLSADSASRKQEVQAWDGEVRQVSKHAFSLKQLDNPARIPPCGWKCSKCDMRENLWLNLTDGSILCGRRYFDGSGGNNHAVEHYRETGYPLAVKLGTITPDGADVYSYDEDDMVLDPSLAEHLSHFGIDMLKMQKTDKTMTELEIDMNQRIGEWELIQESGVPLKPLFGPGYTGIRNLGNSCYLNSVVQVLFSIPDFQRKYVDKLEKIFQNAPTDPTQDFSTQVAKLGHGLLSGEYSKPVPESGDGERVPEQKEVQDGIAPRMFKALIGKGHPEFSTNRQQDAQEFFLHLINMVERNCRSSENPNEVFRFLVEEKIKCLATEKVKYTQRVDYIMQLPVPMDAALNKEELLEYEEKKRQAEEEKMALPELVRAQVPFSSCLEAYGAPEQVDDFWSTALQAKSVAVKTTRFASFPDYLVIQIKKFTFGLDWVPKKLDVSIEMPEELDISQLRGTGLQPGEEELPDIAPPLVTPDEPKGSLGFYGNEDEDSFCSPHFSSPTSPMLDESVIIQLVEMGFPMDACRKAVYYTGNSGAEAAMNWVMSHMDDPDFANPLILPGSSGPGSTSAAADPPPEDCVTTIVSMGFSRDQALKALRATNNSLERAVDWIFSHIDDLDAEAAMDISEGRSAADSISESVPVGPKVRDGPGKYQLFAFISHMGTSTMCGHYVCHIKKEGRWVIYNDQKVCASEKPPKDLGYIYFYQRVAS
Summary of the method: as §1

USP54 = USP54 (UniProt Q70EL1)
Summary of the method: as §1

USP7 = USP7 (UniProt Q93009)
Summary of the method: as §1

USP8 = biological target: T5, USP8 (UniProt P40818)
T5 sequence (whole entry): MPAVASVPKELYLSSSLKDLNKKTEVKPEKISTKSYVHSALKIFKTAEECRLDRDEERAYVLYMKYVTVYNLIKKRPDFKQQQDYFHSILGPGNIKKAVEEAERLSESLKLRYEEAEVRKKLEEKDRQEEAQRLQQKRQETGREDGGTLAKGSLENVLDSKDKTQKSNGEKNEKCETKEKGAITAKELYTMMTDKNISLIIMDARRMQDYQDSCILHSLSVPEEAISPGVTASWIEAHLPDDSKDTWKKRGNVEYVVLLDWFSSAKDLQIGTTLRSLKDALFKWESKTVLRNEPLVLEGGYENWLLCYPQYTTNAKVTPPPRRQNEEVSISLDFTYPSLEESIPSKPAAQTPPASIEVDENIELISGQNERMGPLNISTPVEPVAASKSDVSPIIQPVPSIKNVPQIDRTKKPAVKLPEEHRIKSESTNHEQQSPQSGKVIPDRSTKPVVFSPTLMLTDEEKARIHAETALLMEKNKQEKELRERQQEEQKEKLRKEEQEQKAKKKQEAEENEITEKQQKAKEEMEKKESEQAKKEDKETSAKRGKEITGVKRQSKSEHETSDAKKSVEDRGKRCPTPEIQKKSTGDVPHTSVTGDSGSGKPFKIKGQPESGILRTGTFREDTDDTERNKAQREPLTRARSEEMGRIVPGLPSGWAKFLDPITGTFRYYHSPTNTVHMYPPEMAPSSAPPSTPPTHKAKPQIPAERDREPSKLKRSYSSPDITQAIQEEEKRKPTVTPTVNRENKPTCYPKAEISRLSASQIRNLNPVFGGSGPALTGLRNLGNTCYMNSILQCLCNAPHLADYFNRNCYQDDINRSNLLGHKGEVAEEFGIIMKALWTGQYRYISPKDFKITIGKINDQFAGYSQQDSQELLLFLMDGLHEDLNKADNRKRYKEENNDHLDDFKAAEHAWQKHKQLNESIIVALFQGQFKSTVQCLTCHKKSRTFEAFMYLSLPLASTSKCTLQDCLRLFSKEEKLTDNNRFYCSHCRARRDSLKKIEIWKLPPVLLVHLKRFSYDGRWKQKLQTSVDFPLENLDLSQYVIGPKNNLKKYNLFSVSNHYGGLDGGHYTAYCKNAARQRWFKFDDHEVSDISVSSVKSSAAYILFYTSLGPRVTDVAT
Summary of the method: as §1

USP9X = USP9X (UniProt Q93008)
Summary of the method: as §1

UniProt O00487 = biological target: UniProt O00487
Summary of the method: as §1

Measured: log2 ratio of Biotin-Ahx-Ub-VS probe labelling

Sequence of USP46 (P62068 whole entry): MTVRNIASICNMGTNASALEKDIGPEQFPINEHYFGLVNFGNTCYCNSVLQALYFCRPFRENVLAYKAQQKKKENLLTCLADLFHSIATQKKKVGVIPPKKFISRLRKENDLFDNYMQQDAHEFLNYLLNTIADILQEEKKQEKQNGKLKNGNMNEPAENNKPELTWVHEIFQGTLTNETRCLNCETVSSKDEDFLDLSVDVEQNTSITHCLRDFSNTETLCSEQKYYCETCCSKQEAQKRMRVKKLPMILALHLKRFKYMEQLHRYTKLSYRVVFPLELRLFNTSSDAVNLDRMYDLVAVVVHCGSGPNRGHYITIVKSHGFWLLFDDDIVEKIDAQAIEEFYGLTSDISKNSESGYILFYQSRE
Sequence of USP7 (Q93009 whole entry, looked up): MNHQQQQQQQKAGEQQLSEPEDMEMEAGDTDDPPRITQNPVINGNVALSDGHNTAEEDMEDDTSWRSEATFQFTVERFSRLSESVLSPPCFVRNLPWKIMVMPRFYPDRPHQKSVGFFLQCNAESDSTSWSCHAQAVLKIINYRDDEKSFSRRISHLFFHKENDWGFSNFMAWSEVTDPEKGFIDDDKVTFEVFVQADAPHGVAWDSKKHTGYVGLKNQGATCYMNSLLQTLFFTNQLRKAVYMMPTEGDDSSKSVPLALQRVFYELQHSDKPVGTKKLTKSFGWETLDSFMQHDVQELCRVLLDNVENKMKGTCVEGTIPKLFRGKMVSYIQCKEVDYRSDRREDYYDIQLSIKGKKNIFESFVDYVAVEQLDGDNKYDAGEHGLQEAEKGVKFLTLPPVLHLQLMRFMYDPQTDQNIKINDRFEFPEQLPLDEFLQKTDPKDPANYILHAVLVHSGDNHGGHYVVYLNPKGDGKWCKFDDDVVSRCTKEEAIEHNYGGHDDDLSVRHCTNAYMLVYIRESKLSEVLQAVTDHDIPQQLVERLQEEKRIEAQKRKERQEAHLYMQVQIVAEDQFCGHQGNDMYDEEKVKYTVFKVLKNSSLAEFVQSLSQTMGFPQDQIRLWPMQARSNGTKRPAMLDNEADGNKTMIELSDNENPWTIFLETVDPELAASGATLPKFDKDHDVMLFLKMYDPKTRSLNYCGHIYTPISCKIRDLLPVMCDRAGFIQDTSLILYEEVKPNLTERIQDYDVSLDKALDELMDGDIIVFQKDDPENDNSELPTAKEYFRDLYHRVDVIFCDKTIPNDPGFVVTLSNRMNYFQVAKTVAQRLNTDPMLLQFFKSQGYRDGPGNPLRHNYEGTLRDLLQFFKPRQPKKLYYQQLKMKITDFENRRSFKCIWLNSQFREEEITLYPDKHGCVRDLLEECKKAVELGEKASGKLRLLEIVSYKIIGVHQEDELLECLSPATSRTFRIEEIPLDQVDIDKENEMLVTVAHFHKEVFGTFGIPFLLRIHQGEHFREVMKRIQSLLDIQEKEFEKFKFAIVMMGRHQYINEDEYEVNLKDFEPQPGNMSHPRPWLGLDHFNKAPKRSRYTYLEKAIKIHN
Sequence of USP54 (Q70EL1 whole entry): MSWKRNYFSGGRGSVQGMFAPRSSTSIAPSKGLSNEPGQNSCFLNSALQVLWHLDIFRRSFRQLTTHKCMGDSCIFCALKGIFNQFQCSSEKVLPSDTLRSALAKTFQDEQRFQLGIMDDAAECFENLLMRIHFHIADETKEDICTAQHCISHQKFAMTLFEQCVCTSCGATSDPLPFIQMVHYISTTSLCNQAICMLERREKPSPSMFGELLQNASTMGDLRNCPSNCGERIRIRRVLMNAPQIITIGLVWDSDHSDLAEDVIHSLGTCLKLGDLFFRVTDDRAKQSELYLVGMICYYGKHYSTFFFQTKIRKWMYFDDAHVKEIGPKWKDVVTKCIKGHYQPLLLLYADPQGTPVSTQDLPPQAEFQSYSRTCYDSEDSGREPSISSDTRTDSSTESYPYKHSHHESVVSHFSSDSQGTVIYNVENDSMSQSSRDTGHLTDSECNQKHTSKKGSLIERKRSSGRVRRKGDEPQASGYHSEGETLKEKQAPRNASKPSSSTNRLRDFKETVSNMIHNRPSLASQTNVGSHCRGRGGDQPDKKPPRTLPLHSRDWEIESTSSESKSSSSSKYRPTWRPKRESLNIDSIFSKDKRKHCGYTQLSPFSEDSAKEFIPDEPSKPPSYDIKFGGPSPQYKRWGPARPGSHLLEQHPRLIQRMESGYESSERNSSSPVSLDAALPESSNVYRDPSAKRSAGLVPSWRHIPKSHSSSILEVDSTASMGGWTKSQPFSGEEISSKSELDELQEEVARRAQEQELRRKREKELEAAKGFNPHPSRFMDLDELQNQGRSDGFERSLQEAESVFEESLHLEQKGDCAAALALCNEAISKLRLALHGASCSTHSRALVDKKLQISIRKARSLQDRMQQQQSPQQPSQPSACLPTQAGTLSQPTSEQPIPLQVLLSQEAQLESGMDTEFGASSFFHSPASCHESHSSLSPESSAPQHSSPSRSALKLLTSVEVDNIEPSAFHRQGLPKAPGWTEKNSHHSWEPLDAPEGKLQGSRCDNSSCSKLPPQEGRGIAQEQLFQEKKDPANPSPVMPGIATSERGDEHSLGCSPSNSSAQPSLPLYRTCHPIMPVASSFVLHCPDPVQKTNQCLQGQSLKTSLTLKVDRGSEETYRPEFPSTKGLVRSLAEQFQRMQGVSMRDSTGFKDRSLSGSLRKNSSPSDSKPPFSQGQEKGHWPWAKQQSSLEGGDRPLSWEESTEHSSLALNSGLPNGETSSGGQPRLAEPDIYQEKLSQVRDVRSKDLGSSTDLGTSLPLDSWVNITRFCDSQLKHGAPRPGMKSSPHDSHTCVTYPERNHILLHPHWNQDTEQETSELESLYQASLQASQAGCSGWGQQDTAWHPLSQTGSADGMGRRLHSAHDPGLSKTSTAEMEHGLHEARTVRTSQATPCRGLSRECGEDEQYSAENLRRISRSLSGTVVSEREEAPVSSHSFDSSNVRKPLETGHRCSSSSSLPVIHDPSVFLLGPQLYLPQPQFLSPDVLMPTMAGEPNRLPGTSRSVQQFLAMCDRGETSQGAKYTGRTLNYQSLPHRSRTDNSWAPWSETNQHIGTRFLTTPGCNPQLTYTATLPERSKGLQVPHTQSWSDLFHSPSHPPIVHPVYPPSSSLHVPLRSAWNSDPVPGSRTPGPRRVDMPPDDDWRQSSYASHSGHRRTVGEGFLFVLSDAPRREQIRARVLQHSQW
Sequence of UniProt O00487 (O00487 whole entry): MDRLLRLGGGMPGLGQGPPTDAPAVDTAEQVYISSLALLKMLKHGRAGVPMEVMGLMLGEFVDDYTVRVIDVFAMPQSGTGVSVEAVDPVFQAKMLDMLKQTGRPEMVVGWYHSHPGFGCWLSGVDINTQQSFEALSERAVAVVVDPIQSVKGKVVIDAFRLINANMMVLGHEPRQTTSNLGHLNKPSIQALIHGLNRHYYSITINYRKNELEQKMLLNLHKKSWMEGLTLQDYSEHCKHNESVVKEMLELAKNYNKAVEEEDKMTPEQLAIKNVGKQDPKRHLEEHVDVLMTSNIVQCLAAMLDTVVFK

CNC(=O)C1(NC(=O)CCl)CCCCC1
inactive: USP42 -0.202 | USP46 0.0346 | USP47 0.28 | USP48 -0.00183 | USP5 0.148 | USP54 0.521 | USP7 -0.0838 | USP8 -0.173 | USP9X -0.228 | UniProt O00487 0.0455
